This is part of a sample that, as a whole, favours compounds with a hit. Of some 83,000 tested, about 20% had one in any assay.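 Step 1: grow cells in 96-well plates. Step 2: add test compound at a single concentration. Step 3: incubate 48 h. Step 4: record percent growth.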 Activity calls are given as the source filed them. How the source made its calls: active means growth percent below 10; inactive means the rest.
Columns and labels:
Assay in all cases: NCI-60 one-dose screen, 48 h (100 = growth as untreated, 0 = no growth, -100 = all killed)
Conditions in all cases: 10 µM
NCI-H23 lung = system: NCI-H23 lung
NCI-H226 lung = system: NCI-H226 lung
NCI-H322M lung = system: NCI-H322M lung
HOP-62 NSCLC = system: HOP-62 NSCLC
NCI-H460 lung = system: NCI-H460 lung
HOP-92 NSCLC = system: HOP-92 NSCLC
NCI-H522 lung = system: NCI-H522 lung
A549/ATCC NSCLC = system: A549/ATCC NSCLC
786-0 renal = system: 786-0 renal
COLO 205 colon = system: COLO 205 colon
DU-145 prostate = system: DU-145 prostate
K-562 leukemia = system: K-562 leukemia
MALME-3M melanoma = system: MALME-3M melanoma
MDA-MB-231 breast = system: MDA-MB-231 breast
SF-268 CNS = system: SF-268 CNS
SF-295 CNS = system: SF-295 CNS
SF-539 CNS = system: SF-539 CNS
UACC-257 melanoma = system: UACC-257 melanoma
M14 melanoma = system: M14 melanoma

Measured: growth

Cc1noc2c(Cc3ccccc3)nn(CC(=O)N/N=C/c3ccc(Cl)cc3)c(=O)c12
active: HOP-92 NSCLC 9.05% | 786-0 renal -23.9% | MDA-MB-231 breast 5.74%
inactive: NCI-H23 lung 79.1% | NCI-H226 lung 14.5% | NCI-H322M lung 96.3% | HOP-62 NSCLC 34.9% | NCI-H460 lung 10.4% | NCI-H522 lung 83.9% | A549/ATCC NSCLC 20.4% | COLO 205 colon 51.8% | DU-145 prostate 68.9% | K-562 leukemia 93.7% | MALME-3M melanoma 34.4% | SF-268 CNS 59.8% | SF-295 CNS 38.8% | SF-539 CNS 67.7% | UACC-257 melanoma 96% | M14 melanoma 94.4%

Nc1nc(-c2ccccc2)cs1
inactive: NCI-H23 lung 42% | NCI-H226 lung 63.4% | NCI-H322M lung 99.4% | HOP-62 NSCLC 52% | NCI-H460 lung 73.2% | HOP-92 NSCLC 60.9% | A549/ATCC NSCLC 55.7% | 786-0 renal 93.7% | COLO 205 colon 108% | DU-145 prostate 66.7% | K-562 leukemia 28.2% | MALME-3M melanoma 74.4% | MDA-MB-231 breast 61.8% | SF-268 CNS 48.3% | SF-295 CNS 37.7% | SF-539 CNS 53.4% | UACC-257 melanoma 81.9% | M14 melanoma 72.2%
active: NCI-H522 lung -4.11%

O=C(CSc1nnc(-c2c[nH]c3ccccc23)n1-c1ccccc1)c1ccc(Cl)cc1
inactive: NCI-H23 lung 40.8% | NCI-H226 lung 17.6% | NCI-H322M lung 58.7% | HOP-62 NSCLC 47.1% | NCI-H460 lung 60.1% | HOP-92 NSCLC 65% | NCI-H522 lung 67% | A549/ATCC NSCLC 37.5% | 786-0 renal 44.9% | COLO 205 colon 42.6% | DU-145 prostate 88.4% | K-562 leukemia 69% | MALME-3M melanoma 64% | MDA-MB-231 breast 51.7% | SF-268 CNS 69.4% | SF-295 CNS 55% | SF-539 CNS 49.5% | UACC-257 melanoma 72.3% | M14 melanoma 80.6%

O=C(CSc1nnc(-c2ccc3nc(-c4ccc(Cl)cc4)[nH]c3c2)o1)Nc1ccc(Br)cc1
active: NCI-H23 lung -82.9% | NCI-H226 lung -62.9% | NCI-H322M lung -40.8% | HOP-62 NSCLC -66.9% | NCI-H460 lung -82.7% | HOP-92 NSCLC -11.3% | NCI-H522 lung -67.9% | A549/ATCC NSCLC -54.9% | 786-0 renal -74.9% | COLO 205 colon 0.691% | K-562 leukemia 5.15% | MALME-3M melanoma -81% | MDA-MB-231 breast -97.3% | SF-268 CNS 0.811% | SF-295 CNS -89.4% | SF-539 CNS -95.2% | UACC-257 melanoma -12.9% | M14 melanoma -84.4%
inactive: DU-145 prostate 11.7%

O=S(=O)(Nc1ncccn1)c1ccc(-n2c(-c3ccc(Br)cc3)nc(-c3ccccc3)c2-c2ccccc2)cc1
active: SF-295 CNS 8.26%
inactive: NCI-H23 lung 22.5% | NCI-H226 lung 26% | NCI-H322M lung 64.1% | HOP-62 NSCLC 56.8% | NCI-H460 lung 31.7% | HOP-92 NSCLC 11.4% | NCI-H522 lung 74.5% | A549/ATCC NSCLC 34.9% | 786-0 renal 34.5% | COLO 205 colon 124% | DU-145 prostate 58.3% | K-562 leukemia 44% | MALME-3M melanoma 74.6% | MDA-MB-231 breast 51.3% | SF-268 CNS 32.5% | SF-539 CNS 55.8% | UACC-257 melanoma 59.4% | M14 melanoma 38.4%

O=C(CSc1nnc(-c2ccc3nc(-c4ccccc4)[nH]c3c2)o1)Nc1ccc(Br)cc1
active: NCI-H460 lung 6.71% | MALME-3M melanoma 5.76% | SF-539 CNS 8.7%
inactive: NCI-H23 lung 54.2% | NCI-H226 lung 80.2% | NCI-H322M lung 86.3% | HOP-62 NSCLC 92.2% | HOP-92 NSCLC 135% | NCI-H522 lung 61.2% | A549/ATCC NSCLC 66.2% | 786-0 renal 66.7% | COLO 205 colon 81.1% | DU-145 prostate 78.2% | K-562 leukemia 18.4% | MDA-MB-231 breast 52.3% | SF-268 CNS 87.8% | SF-295 CNS 74.3% | UACC-257 melanoma 98.8% | M14 melanoma 52.3%

Cc1ccc(C(=O)CSc2nnc(-c3c[nH]c4ccccc34)n2-c2ccccc2)cc1
active: NCI-H226 lung -41.3% | HOP-62 NSCLC 7.8% | HOP-92 NSCLC -7.56% | NCI-H522 lung 1.43% | 786-0 renal -35.4% | MDA-MB-231 breast -2.39%
inactive: NCI-H23 lung 17.3% | NCI-H322M lung 74.9% | NCI-H460 lung 29.3% | A549/ATCC NSCLC 53.3% | COLO 205 colon 75% | DU-145 prostate 78.9% | K-562 leukemia 27.2% | MALME-3M melanoma 35.1% | SF-268 CNS 29.7% | SF-295 CNS 11.1% | SF-539 CNS 22.1% | UACC-257 melanoma 77.3% | M14 melanoma 51.2%

CC1(C)[C@@H](NCO)CC[C@]2(C)[C@H]3C(=O)C=C4[C@@H]5C[C@](C)(CO)CC[C@]5(C)CC[C@@]4(C)[C@]3(C)CC[C@@H]12
active: NCI-H460 lung 0.687% | K-562 leukemia 8.51% | SF-295 CNS 2.19%
inactive: NCI-H23 lung 66.5% | NCI-H226 lung 68% | NCI-H322M lung 63.1% | HOP-62 NSCLC 85.2% | HOP-92 NSCLC 52% | NCI-H522 lung 72.7% | A549/ATCC NSCLC 60% | 786-0 renal 42.8% | COLO 205 colon 24.6% | DU-145 prostate 79.4% | MALME-3M melanoma 49% | MDA-MB-231 breast 44.2% | SF-268 CNS 68.8% | SF-539 CNS 45.4% | UACC-257 melanoma 33.4% | M14 melanoma 25.5%

O=C(CSc1nnc(-c2ccc3nc(-c4ccc(Cl)cc4)[nH]c3c2)o1)Nc1ccc(Cl)cc1
active: NCI-H23 lung -73.9% | NCI-H226 lung -68.8% | NCI-H322M lung -66.5% | HOP-62 NSCLC -56.4% | NCI-H460 lung -51.3% | HOP-92 NSCLC -6.37% | NCI-H522 lung -45.1% | A549/ATCC NSCLC -58.4% | 786-0 renal -76.8% | COLO 205 colon 7.13% | DU-145 prostate 2.3% | K-562 leukemia 5.7% | MALME-3M melanoma -78.6% | MDA-MB-231 breast -87.1% | SF-268 CNS -6.48% | SF-295 CNS -99.4% | SF-539 CNS -100% | UACC-257 melanoma -32.6% | M14 melanoma -50.6%

OCc1[nH]nc2cc(Nc3ncc4ccc(Br)c(OC5CCC(O)CC5)c4n3)ccc12 (stereo not given)
active: NCI-H23 lung -88.8% | NCI-H226 lung -2.72% | NCI-H322M lung -17.9% | HOP-62 NSCLC 0.469% | NCI-H460 lung 2.31% | NCI-H522 lung -31.2% | A549/ATCC NSCLC 4.04% | 786-0 renal -26% | COLO 205 colon -76.9% | MALME-3M melanoma -63.4% | MDA-MB-231 breast -10.2% | SF-268 CNS 7.67% | SF-295 CNS -49.8% | SF-539 CNS -83.3% | UACC-257 melanoma -18.2% | M14 melanoma -58.9%
inactive: HOP-92 NSCLC 20.9% | DU-145 prostate 11.6% | K-562 leukemia 11.4%

Reference: PubChem BioAssay (NCI)
